This note sets out measurements from PubChem BioAssay (NCI).

About 83,000 compounds went through this panel and 20% of them were active in at least one assay; those are over-represented in the sample as a whole.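 96-well plates, one dose, 48 hours. Percent growth reported; active if below 10.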 Values without a mark were called inactive. The source made the active and inactive calls.

Assay in all cases: NCI-60 one-dose screen, 48 h (100 = growth as untreated, 0 = no growth, -100 = all killed)
Details in all cases: 10 µM unless noted

The test system of assay [1] is DU-145 prostate.
The subject of assay [2] is K-562 leukemia.
For assay [3], the system named is MALME-3M melanoma.
In assay [4] the test system is MDA-MB-231 breast.
The test system of assay [5] is RXF 393 renal.
Assay [6] deals with SF-268 CNS.
For assay [7], the system named is SF-295 CNS.
The subject of assay [8] is SF-539 CNS.
For assay [9], the system named is UACC-257 melanoma.
The subject of assay [10] is M14 melanoma.

For the compound `COc1ccc(/C=C2\CN(Cc3cn(CCCNc4ccnc5cc(Cl)ccc45)nn3)C/C(=C\c3ccc(OC)c(OC)c3)C2=O)cc1OC`, the growth in assay [1] was 11.7%; in [2], 4.56% (active); in assay [3], 17.8%; in assay [4], -10.2% (active); in assay [5], -95.1% (active); in assay [6], -4.95% (active). Besides, the growth in assay [7] is -55.9% (active); in assay [8], 6.69% (active); in [9], 45.3%; in assay [10], -21.5% (active).

As for `O=C1Nc2ccc(Cl)cc2/C1=N/N=C(c1ccccc1)c1ccccc1`, the growth in assay [1] was 103%; in [2], 93.3%; in assay [3], 87.9%; in [4], 75.6%; in assay [5], 109%; in assay [6], 97.8%. Besides, the growth in assay [7] was 92.6%; in [8], 97%; in assay [9], 98.5%; in assay [10], 102%.

As for `COc1ccc(-n2ncc3c4nc(OC)c(S(=O)(=O)c5ccccc5)cc4ccc32)cc1`, the growth in [1] was 73%; in [2], 119%; in assay [3], 56.9%; in [4], 75.6%; in assay [5] it was 35.1%; in [6], 50.9%. Further, the growth in assay [7] was 84%; in assay [8], 30.7%; in [9], 76.9%; in assay [10], 85%.

`Cc1nc2cc(Nc3nc(NCCO)nc(Nc4ccc(F)cc4)n3)ccc2n1Cc1ccccc1`: the growth in assay [1] is 88.5%; in assay [2], 19.2%; in [3], 105%; in [4], 80.3%; in assay [5], 90.2%; in assay [6], 92.2%. Also, the growth in assay [7] was 86.4%; in assay [8], 94.4%; in [9] it was 98.8%; in [10], 93%.

On to `CN1CCN(c2ccc3nc(-c4ccc5nc(-c6ccc(C(F)(F)F)cc6)[nH]c5c4)[nH]c3c2)CC1`, for which the growth in assay [1] was 59.2%; in assay [2] it was -34.2% (active); in assay [3], 18%; in assay [4] it was 82%; in assay [5], -14.3% (active); in [6], 70.8%. The growth in assay [7] is 50.9%; in [8], 47.2%; in assay [9], 87.2%; in [10], 43.8%.

For `c1ccc2cc(-c3n(Cc4ccc5ccccc5n4)c4ccccc4[n+]3Cc3ccc4ccccc4n3)ccc2c1`, the growth in [1] was 13.3%; in assay [2], -6.05% (active); in [3] it was -32.9% (active); in [4], -21% (active); in [5], -18.8% (active); in [6], -3.09% (active). Moreover, the growth was -13.7% (active) in [7], 0.28% (active) in [8], -14.2% (active) in assay [9] and -8.82% (active) in assay [10].

`O=[N+]([O-])c1cc2c(cc1Br)-c1ccccc1C2`: the growth in [1] was 113%; in [2], 95.6%; in assay [3], 110%; in assay [4], 90.8%; in [5], 99.5%; in assay [6], 98.1%. Further, the growth in assay [7] is 93.4%; in [8] it was 101%; in [9], 98.8%; in assay [10], 78.7%.

Turning to `CCOC(=O)c1cn2c3c(cc(F)cc3c1=O)C(CC)c1ccccc1C2` (stereo not given), the growth in [1] is 104%; in [2] it was 78.1%; in assay [3], 90.8%; in assay [4] it was 104%; in [5], 118%; in assay [6], 96.8%. For the same compound, the growth in assay [7] is 91.5%; in assay [8] it was 97.5%; in [9], 96.3%; in assay [10] it was 114%.

On to `COc1ccc(OC)c(C2C(C#N)=C(N)Oc3cc(O)ccc32)c1` (stereo not given), for which the growth in assay [1] was 107%; in [2] it was 83.4%; in [3], 85.9%; in [4] it was 99%; in [5], 92.1%; in [6], 98.2%. In addition, the growth was 83.3% in assay [7], 104% in assay [8], 99.9% in [9] and 100% in [10].

Turning to `COc1cc(-c2nc3ccccc3o2)cc(CN2CCN(c3ccccc3)CC2)c1O`, the growth is 71.8% in [1]; 40.1% in assay [2]; 63% in [3]; 69.3% in assay [4]; 107% in [5]; 83.3% in [6]. The growth in [7] was 36.2%; in [8], 94.7%; in [9], 86.7%; in assay [10], 52.5%.

Take `COc1ccc(/C=C2\SC(=O)N(CN3CCN(c4cc5c(cc4F)c(=O)c(C(=O)O)cn5C4CC4)CC3)C2=O)cc1`: the growth in [1] was 109%; in assay [2] it was 114%; in assay [3] it was 97.6%; in [4], 106%; in assay [5], 108%; in assay [6], 99%. Besides, the growth in assay [7] is 99.6%; in [8], 107%; in assay [9], 96.7%; in assay [10], 88.6%.

For `Cc1ccc(S(=O)(=O)N2CCc3ccc(O)c4c3C2CCc2ccccc2-4)cc1` (stereo not given), the growth is 106% in assay [1]; 94.1% in assay [2]; 97.2% in assay [3]; 95.2% in assay [4]; 117% in assay [5]; 97.1% in assay [6]. Also, the growth is 104% in assay [7], 105% in assay [8], 105% in assay [9] and 98.6% in assay [10].

For `NC(=O)c1nc2c([nH]c1=O)CCCC2`, the growth in assay [1] is 108%; in assay [2] it was 92.2%; in assay [3] it was 101%; in assay [4] it was 118%; in assay [5], 97.6%; in [6], 101%. Also, the growth is 103% in [7], 96.6% in [8], 109% in [9] and 122% in assay [10].

As for `COc1ccc(-c2csc3c2-n2cccc2C3=O)cc1O`, the growth was -23.5% (active) in [1]; 5.65% (active) in assay [2]; 66.2% in [3]; 13.2% in assay [4]; 31.3% in assay [5]; 13% in assay [6]. Further, the growth was -31.7% (active) in assay [7], 15.6% in assay [8], 43.8% in assay [9] and -18.5% (active) in assay [10].

As for `Cc1c(C(=O)Nc2nc(-c3ccccc3)cs2)nnn1-c1ccccc1Br`, the growth in assay [1] was 51.8% [50 µM]; in assay [2], 20.3% [50 µM]; in [3], 17.5% [50 µM]; in assay [4] it was 44% [50 µM]; in assay [5] it was 76.4% [50 µM]; in assay [6] it was 61.5% [50 µM]. The growth is 31.2% [50 µM] in [7], 63.8% [50 µM] in [8], 13.2% [50 µM] in assay [9] and 43.1% [50 µM] in [10].

Take `COc1cc(/C=N/NC(=O)c2cnn3c2NC(c2ccccc2)C3)ccc1OC1CCCC1` (stereo not given): the growth is 26.5% in [1]; 18.7% in [2]; 40.1% in assay [3]; 52.7% in assay [4]; -27.9% (active) in [5]; 36.9% in [6]. Also, the growth in assay [7] was 6.52% (active); in assay [8], -15.6% (active); in [9], 43.4%; in assay [10], 22.8%.

With `CN1CCc2c(Sc3ccc(C(=O)NO)cc3)c3ccccc3n2C1`, the growth was 36.8% in [1]; 28.2% in assay [2]; 42.4% in assay [3]; 8.01% (active) in assay [4]; 52.5% in [5]; 35.9% in assay [6]. Moreover, the growth in assay [7] was 40.6%; in assay [8] it was 17.1%; in assay [9] it was 14.1%; in [10] it was 38.1%.

With `CCN(CC)CCCNc1ccc(C)c2sc3ccccc3c(=O)c12`, the growth was 43.2% in [1]; -7.56% (active) in [2]; -61.7% (active) in assay [3]; -12.1% (active) in [4]; 1.02% (active) in assay [5]; 48.1% in assay [6]. In addition, the growth in assay [7] was 32.5%; in assay [8], 51.5%; in [9], -61.3% (active); in assay [10], -64.8% (active).

`Nc1nc(N)c(N=Nc2c(Br)cc(S(N)(=O)=O)cc2Br)c(N)n1`: the growth in assay [1] was 109%; in assay [2] it was 51.1%; in assay [3], 111%; in assay [4], 105%; in [5], 107%; in [6], 100%. Also, the growth in assay [7] was 94.9%; in assay [8], 112%; in assay [9], 98.7%; in [10], 87.8%.

Regarding `Cc1nc2cc(Nc3nc(N4CCOCC4)nc(N4CCN(C)CC4)n3)ccc2n1Cc1ccccc1`, the growth in assay [1] is 114%; in assay [2] it was 90.3%; in assay [3], 106%; in [4] it was 100%; in assay [5] it was 101%; in assay [6] it was 96.2%. Moreover, the growth is 95.2% in [7], 91.3% in assay [8], 99.2% in [9] and 110% in assay [10].

Regarding `Cc1ccc(-c2nnc(COc3ccc(-c4nnc(N)s4)cc3)o2)cc1`, the growth in [1] was 100%; in assay [2], 91.1%; in [3] it was 67.6%; in [4], 87.8%; in assay [5], 58%; in assay [6], 79.6%. Also, the growth in assay [7] is 7.56% (active); in assay [8], 109%; in assay [9], 112%; in [10] it was 88.1%.

For `CCCCc1ccc(C(O)(CCN2CC3CCC(CC3)C2)c2ccccc2)cc1` (stereo not given), the growth in [1] was 99.8%; in assay [2] it was 75.2%; in assay [3], 95.7%; in assay [4] it was 99.1%; in assay [5], 96.2%; in assay [6], 97.1%. For the same compound, the growth is 102% in assay [7], 101% in assay [8], 95.2% in assay [9] and 91.7% in assay [10].

For the compound `COc1cc(/C=C/C(=O)C2=C(/C=C/c3ccc(O)c(OC)c3)NC(=O)NC2c2ccc(O)c(OC)c2)ccc1O` (stereo not given), the growth was 111% in assay [1]; 87% in assay [2]; 117% in assay [3]; 67.7% in assay [4]; 97.1% in assay [5]; 93.5% in [6]. Further, the growth in assay [7] is 93.1%; in assay [8], 87%; in [9], 85.6%; in [10], 94%.

Turning to `O=C(Nc1ccc(F)cc1)c1ccc(C(=O)Nc2ccc(F)cc2)cc1`, the growth is 112% in assay [1]; 98.7% in [2]; 101% in [3]; 102% in assay [4]; 105% in assay [5]; 107% in [6]. In addition, the growth in assay [7] is 91.1%; in assay [8], 89.9%; in assay [9], 101%; in [10], 105%.

`Clc1ccc2c(c1)C[C@H]1C[C@@H](c3cccs3)N2O1`: the growth is 106% in assay [1]; 106% in assay [2]; 95.9% in assay [3]; 113% in assay [4]; 131% in assay [5]; 102% in [6]. For the same compound, the growth in assay [7] is 94.4%; in assay [8] it was 92.3%; in [9], 105%; in assay [10], 118%.

With `O=C1CC2c3cc(-c4cc5ccccc5o4)ccc3CCN2C(=O)N1c1ccccc1` (stereo not given), the growth in assay [1] is 96.5%; in [2], 58.4%; in assay [3] it was 71.6%; in assay [4], 93.3%; in assay [5], 114%; in assay [6] it was 92.4%. The growth in [7] is 90%; in assay [8], 106%; in assay [9], 87.8%; in [10] it was 90.7%.

With `CCCN1CCN(c2ccc3nc(-c4ccc5nc(-c6ccc(C(F)(F)F)cc6)[nH]c5c4)[nH]c3c2)CC1`, the growth in assay [1] is -95.3% (active); in assay [2], -51.4% (active); in [3] it was -64.7% (active); in [4], -86.9% (active); in [5] it was -70.4% (active); in assay [6], -70.2% (active). Moreover, the growth in assay [7] is -58.4% (active); in [8] it was -94.6% (active); in assay [9], 96.5%; in assay [10] it was -59% (active).
